In the library only some 12% were active in any assay of this set; here they are far more common.
JMJD2A Tudor = JMJD2A Tudor domain (human) inhibition | AlphaScreen JMJD2A-Tudor / H3K4me3 peptide binding | O75164 | 390,000 tested, 4.4% active | Potency, µM (top dose mostly 114 µM), for the others: at the highest dose activity change, negative = inhibition, actives largely listed as inhibitors; further: on the % scale 0 is the no-effect control and ±100 the full control effect; nearly all actives have a fitted effect of over 50% in size
Sfp PPTase inh = blocks B. subtilis Sfp PPTase activity | Biochemical Sfp PPTase activity, qHTS | Potency, µM, without a hit: largest response in the series, negative = inhibition, hits mostly inhibitors | 310,000 tested, 3.5% active | Q9F4F7;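 further: the enzyme is Sfp with the accession as filed and its product quenches rhodamine fluorescence; 0% = enzyme reaction without inhibitor and -100% = no enzyme wells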
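After 15 min at room temperature with compound, 15 nM Sfp received 5 uM rhodamine-CoA plus 12.5 uM BHQ-2-ybbR (50 mM Hepes pH 7.6, 10 mM MgCl2). Rate came from the fluorescence difference over 30 min, ex 525/em 598 nm.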
BAZ2B block = inhibitors of human BAZ2B bromodomain; 360,000 tested, 4.4% active; Potency, µM (top dose mostly 114 µM), inactives show top-dose activity change, negative = inhibition, actives largely listed as inhibitors; Q9UIF8; AlphaScreen BAZ2B-H3K14Ac peptide displacement; AID 504333; further: on the % scale 0 is the no-effect control and ±100 the full control effect; nearly all actives have a fitted effect of over 60% in size
Target sequence (Q9UIF8 whole entry, looked up): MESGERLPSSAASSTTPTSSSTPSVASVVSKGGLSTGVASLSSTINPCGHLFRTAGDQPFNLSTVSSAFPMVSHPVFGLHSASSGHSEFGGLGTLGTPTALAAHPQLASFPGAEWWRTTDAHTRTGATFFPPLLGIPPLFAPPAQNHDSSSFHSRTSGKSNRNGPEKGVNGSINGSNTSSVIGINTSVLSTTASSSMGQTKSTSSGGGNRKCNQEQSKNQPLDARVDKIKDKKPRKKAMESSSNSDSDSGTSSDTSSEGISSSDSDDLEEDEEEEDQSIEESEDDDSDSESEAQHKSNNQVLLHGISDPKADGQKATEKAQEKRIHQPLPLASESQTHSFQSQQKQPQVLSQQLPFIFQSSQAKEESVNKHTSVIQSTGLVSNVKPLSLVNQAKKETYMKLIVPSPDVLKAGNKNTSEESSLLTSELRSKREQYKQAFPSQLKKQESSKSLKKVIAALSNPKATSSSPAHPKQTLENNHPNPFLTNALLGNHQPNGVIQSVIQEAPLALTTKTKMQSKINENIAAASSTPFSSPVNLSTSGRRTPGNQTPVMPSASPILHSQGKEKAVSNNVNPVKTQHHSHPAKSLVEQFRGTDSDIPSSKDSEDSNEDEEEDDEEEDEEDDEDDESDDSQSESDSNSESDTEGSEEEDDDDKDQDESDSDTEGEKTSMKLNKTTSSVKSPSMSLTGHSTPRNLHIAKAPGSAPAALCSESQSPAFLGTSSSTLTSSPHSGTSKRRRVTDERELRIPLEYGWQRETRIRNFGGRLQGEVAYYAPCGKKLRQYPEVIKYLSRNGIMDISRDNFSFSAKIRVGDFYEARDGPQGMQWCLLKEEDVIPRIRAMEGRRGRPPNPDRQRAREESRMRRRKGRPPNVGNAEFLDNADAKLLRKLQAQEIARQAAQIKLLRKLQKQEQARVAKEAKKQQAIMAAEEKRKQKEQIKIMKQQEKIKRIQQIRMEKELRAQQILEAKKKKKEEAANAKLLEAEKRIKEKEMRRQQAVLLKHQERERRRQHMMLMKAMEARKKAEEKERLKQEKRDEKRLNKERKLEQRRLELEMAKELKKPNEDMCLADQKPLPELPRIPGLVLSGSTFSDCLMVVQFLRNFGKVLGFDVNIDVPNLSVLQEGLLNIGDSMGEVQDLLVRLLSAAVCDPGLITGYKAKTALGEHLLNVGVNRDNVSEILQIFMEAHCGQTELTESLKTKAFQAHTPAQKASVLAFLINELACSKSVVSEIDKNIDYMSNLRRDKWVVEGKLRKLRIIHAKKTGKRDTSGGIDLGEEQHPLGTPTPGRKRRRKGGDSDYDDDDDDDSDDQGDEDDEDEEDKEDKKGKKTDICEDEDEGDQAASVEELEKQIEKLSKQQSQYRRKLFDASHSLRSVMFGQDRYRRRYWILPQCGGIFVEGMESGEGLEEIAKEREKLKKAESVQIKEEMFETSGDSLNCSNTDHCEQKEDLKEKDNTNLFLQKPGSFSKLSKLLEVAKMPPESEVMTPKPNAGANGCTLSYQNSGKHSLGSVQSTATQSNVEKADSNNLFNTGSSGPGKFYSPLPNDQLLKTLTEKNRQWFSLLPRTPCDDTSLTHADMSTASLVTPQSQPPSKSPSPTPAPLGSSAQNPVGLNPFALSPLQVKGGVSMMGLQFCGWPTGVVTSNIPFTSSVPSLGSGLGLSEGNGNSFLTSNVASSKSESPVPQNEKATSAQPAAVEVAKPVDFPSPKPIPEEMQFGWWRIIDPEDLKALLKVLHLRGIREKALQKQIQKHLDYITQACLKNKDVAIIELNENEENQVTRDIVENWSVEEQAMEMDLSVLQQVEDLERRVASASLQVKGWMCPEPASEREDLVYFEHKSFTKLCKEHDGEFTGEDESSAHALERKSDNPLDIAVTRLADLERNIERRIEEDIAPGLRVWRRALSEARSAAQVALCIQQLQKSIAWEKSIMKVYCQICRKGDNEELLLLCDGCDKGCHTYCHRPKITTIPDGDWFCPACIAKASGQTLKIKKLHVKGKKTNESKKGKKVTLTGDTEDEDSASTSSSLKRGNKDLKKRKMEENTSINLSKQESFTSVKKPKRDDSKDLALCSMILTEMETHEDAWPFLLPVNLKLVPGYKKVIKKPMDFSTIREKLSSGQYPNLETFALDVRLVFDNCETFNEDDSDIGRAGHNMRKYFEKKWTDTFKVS
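In this displacement format the biotinylated H3(5-23) peptide acetylated at Lys14 serves as ligand at 50 nM, with BAZ2B at 50 nM in PBS pH 7.4 containing 0.01% Tween-20. Donor and acceptor beads are 10 ug/mL final.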
HP1b chromo inh = blocks HP1-beta chromodomain binding to methylated histone tails. AlphaScreen HP1-beta / biotin-H3K9me3 peptide binding. 390,000 tested, 0.56% active. P83916. Potency, µM (highest dose often 114 µM), for inactives: top-dose activity change, negative = inhibition, usual class: inhibitors. AID 540317; further: nearly all actives have a fitted effect of over 70% in size
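Compound inhibition of the preformed complex between 50 nM HP1-beta and 50 nM biotinylated H3K9me3 peptide was read by AlphaScreen. Buffer was PBS pH 7.4 with 0.01% Tween-20. Incubations ran 30 min at room temperature, with 10 ug/mL donor/acceptor beads.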
G9a block = blocks human histone lysine methyltransferase G9a; Q96KQ7; G9a H3K9 monomethylation, AlphaScreen, 2 h; Potency, µM (titrated, usually from 102 µM), for the others: top-dose activity, negative = inhibition, usual class: inhibitors; 350,000 tested, 8.8% active; AID 504332; further: on the % scale 0 is the no-effect control and ±100 the full control effect; nearly all actives have a fitted effect of over 75% in size
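Methyltransferase reactions run at room temperature for 2 h (20 nM enzyme, 500 nM biotin-H3K9 peptide, 20 uM SAM) after a 15 min compound preincubation; product detected by AlphaScreen beads and anti-H3K9me1 antibody.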
PLK1 PBD block = PLK1 (human) polo-box domain binding inhibition; P53350; Plk1 PBD binding of FITC phosphopeptide, fluorescence polarization; Potency, µM, for the others: max response, negative = inhibition, most hits filed as inhibitors; 360,000 tested, 2.8% active; AID 720504; further: series mostly up to about 57 µM; on the % scale 0 is the no-effect control and ±100 the full control effect; nearly all actives have a fitted effect of over 65% in size
The depositor's hits bear a star; ? = inconclusive; . = no result given; ! = not active in a repeat; [ ] = remark or other dose. The call rests on the fitted dose curve; in most records, active means well fitted curve in the direction sought with a large enough effect; inconclusive means small, poorly fitted or top-dose-only effect, or another doubt; inactive means no such curve, though single readings can be large; an effect the other way counts as inactive or inconclusive. Potency means the concentration at half of the fitted maximal effect.

SMILES | JMJD2A Tudor | Sfp PPTase inh | BAZ2B block | HP1b chromo inh | G9a block | PLK1 PBD block
COc1cccc(C(=O)N/N=C(\C)CC(=O)Nc2ccc(N(C)C)cc2)c1 | -27.7% | -6.0% | 56.2µM* | 17.6% | . | -9.3%
COc1ccc(OC)c(CCNC(=O)c2cc3c(-c4ccccc4F)nn(C)c3s2)c1 | ? | . | -37.0% | 8.3% | ? | .
S=P(N1CC1)(N1CC1)N1CC1 | -17.2% | 13.6% | 22.7% | ? | 7.94µM*! | ?
CCOC(=O)C1CCCN(C(=O)CN2C(=O)COc3ccc(C(C)(C)C)cc32)C1 (stereo not given) | -8.6% | 2.4% | 4.1% | 18.3% | -2.3% | -7.6%
NC(=O)CSc1n[nH]c(-c2ccco2)n1 | -1.4% | 7.6% | -17.7% | 36.0% | -3.0% | -6.9%
CCOC(CNCc1cc(C)c2[nH]c3ccccc3c2c1C)OCC | -16.4% | . | . | 0.1% | . | -2.7%
O=C(NN=C1CCCCCC1)c1cc(-c2ccccc2)nc2ccccc12 | ? | 20.2% | -3.6%[57.1 µM] | -14.8% | 9.7% | 2.99µM*
N#CCCN1CCN(C(=S)c2ccc(-c3ccc(Cl)cc3)o2)CC1 | 44.7µM* | 20µM* | 39.8µM* | ? | ? | ?
CC(=O)/C(=N/Nc1ccc(C)cc1)Sc1nnc(CCc2ccccc2)n1-c1ccccc1 | ? | -0.9% | 1.6% | 11.0% | ? | -18.9%
Cc1ccc(CNC(=O)Cc2csc3ccccc23)cc1 | -16.1% | . | -8.9% | 40.4% | 9.9%[59 µM] | .
O=C(CCC(=O)c1ccc(-c2ccccc2)cc1)Nc1cccnc1 | -12.0% | -4.3% | -9.5% | 42.6% | 50.1µM* | 2.4%
CCOC(=O)c1cc2c(=O)n3ccccc3nc2n(CC2CCCO2)c1=NC(=O)c1ccccc1OCC (stereo not given) | -1.0% | . | 1.2% | 8.8% | 7.7%[59 µM] | .
C=CCn1c(-c2cnn(-c3ccccc3)c2N)n[nH]c1=S | 3.98µM* | -7.4% | -20.8% | 5.9% | 7.94µM* | -1.6%
CC(=O)N1CCN(CC(=O)c2ccc(Br)cc2)CC1 | -12.0% | -4.0% | -3.5% | 61.1% | 2µM* | -5.6%
CN(C(=O)CC1C(=O)NCCN1Cc1c(F)cccc1Cl)C1CCOCC1 (stereo not given) | -4.2% | 4.2% | -0.1% | 85.3% | 44.7µM* | -27.1%
COc1ccc(NC(=O)CN(C)C(=O)c2cc3c(s2)CCC(C)C3)cc1 (stereo not given) | -11.8% | 8.0% | -23.3% | 19.4% | 33.6% | -11.4%
CC(=O)c1c(O)c(C)c(O)c2c1OC1=CC(=O)C(C(C)=O)C(=O)[C@@]12C (stereo not given in full) | -31.7% | 22.1% | -26.9% | 15.2% | 50.1µM* | 13.4%
Cc1cccc(C)c1NC(=O)C(C)Sc1nnc(C)n1CC1CCCO1 (stereo not given) | -11.3% | -3.8% | -6.0% | 29.5% | 16.0% | -2.8%
COc1ccc(/C=N/Nc2nc(NCc3ccco3)nc(Nc3ccc(OC)cc3)n2)cc1 | -34.9% | 15.5% | ? | 11.0% | -13.4%[59 µM] | -1.9%
COc1ccc(N2CCN(S(=O)(=O)c3ccc(OC)c(C(=O)N4CCOCC4)c3)CC2)cc1 | -10.2% | -0.6% | -21.5% | 4.0% | 44.7µM* | 0.6%
O=C(Cn1nc2ccccc2n1)N/N=C/c1cc([N+](=O)[O-])ccc1O | ? | 6.6% | 11.2µM* | -9.5% | ? | 7.52µM*
COc1ccc(/C=N/Nc2nc(C)cc(=O)[nH]2)cc1OC | 25.1µM* | 4.7% | -24.9% | 32.9% | ? | -3.7%
O=C(NCc1ccccc1)NC1(C(=O)N2CCN(c3ncccn3)CC2)CCCCC1 | -17.6%[11.4 µM] | 12.4% | -1.0% | -11.9% | -25.8% | 26.7µM*
O=C(CCS(=O)(=O)c1ccccc1)Nc1ccc(N2CCOCC2)cc1 | -25.9% | 7.7% | -26.1% | 7.2% | 56.2µM* | -16.9%
N#C/C(=C\C=C\c1ccccc1[N+](=O)[O-])c1nc(-c2ccc3c(c2)OCO3)cs1 | -19.3% | 7.7% | -8.0% | -14.2% | -8.5%[59 µM] | -0.7%
SMILES | JMJD2A Tudor | Sfp PPTase inh | BAZ2B block | HP1b chromo inh | G9a block | PLK1 PBD block
Nc1nnnn1/N=C/c1ccccc1C(F)(F)F | -26.0%[11.4 µM] | 2.4% | 3.8% | -7.0% | 13.6%[2.33 µM] | 3.36µM*
Cc1ccc(Sc2ccc([N+](=O)[O-])cc2[N+](=O)[O-])nc1 | ? | -3.3% | 44.7µM* | -13.6% | -23.2%[59 µM] | -4.3%
COc1ccccc1Cn1c(=S)[nH]c2cc(C(=O)NCCN(C)C)ccc2c1=O | -18.9% | -7.4% | -13.8% | 14.6% | 44.7µM* | -13.3%
CCOc1ccc(C(=O)N2CCCN(C(=O)c3ccc(OCC)cc3)CC2)cc1 | -21.3% | -5.8% | 5.4% | 9.9% | 31.6µM* | ?
COCCN(Cc1nc(-c2ccc(-c3ccccc3)cc2)oc1C)C(C)C | -13.6% | -4.6% | -2.5% | 32.2% | . | 5.3%
CCC(O)CC(C(=O)NNc1ccccc1)C(=O)NNc1ccccc1 (stereo not given) | -16.5% | 4.9% | -1.6% | ? | 7.94µM* | -13.1%
C=CCn1c(-c2cc(-c3ccccc3)sc2N)n[nH]c1=S | -28.3% | 79.4µM* | -12.8% | 25.5% | . | -5.9%
Cc1ccc(C(=O)NCC(c2ccc3c(c2)OCO3)N2CCN(C)CC2)cc1C (stereo not given) | -12.6% | . | 2.0% | 14.1%[57 µM] | 7.0%[59 µM] | .
COc1ccc(NS(=O)(=O)c2ccccc2)cc1NS(=O)(=O)c1ccccc1 | -15.6% | . | . | . | . | .
CCc1nnc(NC(=O)c2cccc(OC)c2)s1 | -14.3% | -4.6% | -3.3% | 40.6% | -3.4%[59 µM] | 0.6%
COc1ccc(CC(=O)Nc2sc3c(c2C(N)=O)CCCC3)cc1 | -25.0% | 10.9% | -3.0% | 44.2% | 6.5% | -17.7%
CCOC(=O)C/C(C)=N\Nc1nc(-c2ccccc2)cs1 | -28.3% | ? | -37.3% | -25.3% | ? | ?
CNC(=O)N(O)C1N(/N=C/c2ccccc2O)C(=S)SC1(C)C (stereo not given) | -13.8% | 44.7µM* | -7.0% | 38.1% | . | 0.4%
COc1cccc(S(=O)(=O)N2CCN(C(=O)c3ccco3)CC2)c1 | -3.4% | ? | ? | 47.8% | ? | 1.9%
O=C(OCC#CCSc1nnc(-c2ccc(F)cc2)o1)c1ccc(F)cc1 | 57.1% | . | . | . | . | .
CC(=O)c1cccc(NC(=O)C2CCN(c3nnc(-n4cccc4)s3)CC2)c1 | -15.2% | . | 7.0%[57.1 µM] | 14.0% | 1.8%[59 µM] | .
CC1CCC(NC(=O)CSc2nnnn2C)CC1 (stereo not given) | -6.2% | . | -2.7% | 37.1% | -27.2%[59 µM] | -14.0%
COc1ccc([C@H]2CC(=O)C=C(c3ccc4cc[nH]c4c3)C2)cc1 | ? | . | -25.2% | 28.2% | 1.2%[0.501 µM] | -4.5%
CN1C(=O)C(CC(=O)Nc2ccc(Cl)cc2)N(Cc2ccco2)C1=S (stereo not given) | -31.8% | 17.8µM* | ? | 12.6% | 44.7µM* | -17.8%

Screens from PubChem.
